From PubChem BioAssay (NCATS)
Values joined by “and” are separate entries in the source; they are usually repeats but may differ in a detail not shown here. Equal values may be shown once. Results filed as inconclusive are left out. A structure can be active in one record and inactive in another. Values without a mark were called inactive. Active and inactive are the calls of the source. Unless noted, calls come from the whole dose curve; as a rule, active = well fitted curve in the direction sought with a large enough effect; inconclusive = small, poorly fitted or top-dose-only effect, or another doubt; inactive = no such curve, though single readings can be large; an effect the other way counts as inactive or inconclusive.

What was measured:
[1] = target: Cellular tumor antigen p53 (Homo sapiens) (UniProt P04637); experiment: Primary qHTS for small molecule compounds that upregulate eGFP-tagged delta133p53alpha (in N-terminal) cells. (AID 2060322); details: NCI-H358 eGFP-delta133p53alpha fluorescence, 24 h; activation: active compounds read high; note: nearly all actives have a fitted effect of over 75% in size; note: potency is the fitted concentration of half-maximal effect;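 for activation: cells pre-induced with doxycycline then dosed without doxycycline; series mostly up to about 56 µM; 0% = DMSO vehicle and 100% = reference activator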
Chain of Cellular tumor antigen p53 (Homo sapiens) (P04637 whole entry, looked up): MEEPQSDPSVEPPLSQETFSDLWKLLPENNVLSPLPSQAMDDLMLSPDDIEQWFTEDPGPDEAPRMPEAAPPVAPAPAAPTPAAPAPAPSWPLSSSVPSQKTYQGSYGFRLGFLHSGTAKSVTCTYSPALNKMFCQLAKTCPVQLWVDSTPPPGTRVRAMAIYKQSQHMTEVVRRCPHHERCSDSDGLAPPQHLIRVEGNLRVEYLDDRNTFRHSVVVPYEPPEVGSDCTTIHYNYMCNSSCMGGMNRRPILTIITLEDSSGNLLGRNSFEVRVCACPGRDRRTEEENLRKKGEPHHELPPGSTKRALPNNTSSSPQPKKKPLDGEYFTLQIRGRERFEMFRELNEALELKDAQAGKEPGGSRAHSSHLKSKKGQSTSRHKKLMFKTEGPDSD
How it was run: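 NCI-H358 cells pre-induced 24 h with 10 ng/ml doxycycline for eGFP-delta133p53alpha, plated dox-free and exposed 24 h at 37C to titrated compounds. Fixed, Hoechst-stained; gated GFP peak intensity by laser scanning cytometry, normalized to DMSO (0%) and 57.5 uM 5-azacytidine (100%).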

[2] = target: Aldehyde dehydrogenase, mitochondrial (Homo sapiens) (UniProt P05091); experiment: qHTS for Inhibitors of the Aldehyde Dehydrogenase Family (ALDH2) Primary screen (AID 2061308);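 note: plate controls were vehicle for no effect and reference inhibitor for full effect; nearly all actives have a fitted effect of over 55% in size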
[3] = target: Retinaldehyde dehydrogenase 3 (Homo sapiens) (UniProt P47895); experiment: qHTS for Inhibitors of the Aldehyde Dehydrogenase Family (ALDH1A3) Primary screen (AID 2061315);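 note: plate controls were DMSO vehicle for no effect and reference inhibitor for full effect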
[4] = BET inhibitor-based combinations targeting novel dependencies in MECOM-rearranged (r) AML: SET-2 cell line (AID 2202231); details: SET-2 AML cells viability, CellTiter-Glo luminescence, 48 h; viability: active compounds read low, concentration not given here; note: nearly all actives have a fitted effect of over 35% in size; note: potency is the fitted concentration of half-maximal effect;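 for viability: plate controls were DMSO treated cells for no effect and wells without cells for full effect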
How it was run: (§1)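 Here, 11-point titrations of each agent were applied to 500 seeded cells and incubated 48 hr; CellTiter-Glo signal, scaled against DMSO and empty wells, was integrated as AUC, then Z-scored within the individual line.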

[5] = BET inhibitor-based combinations targeting novel dependencies in MECOM-rearranged (r) AML: HNT-34 cell line (AID 2202234); note: nearly all actives have a fitted effect of over 35% in size; note: potency is the fitted concentration of half-maximal effect
How it was run: (§2)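 Normalized to DMSO and empty-well controls, the luminescence data from CellTiter-Glo after 48 hr drug exposure were fitted across 11 concentrations. Reported metrics are area under the dose-response curve and its Z-transformed form.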

[6] = BET inhibitor-based combinations targeting novel dependencies in MECOM-rearranged (r) AML: UCSD-AML1 cell line (AID 2202235); note: nearly all actives have a fitted effect of over 40% in size; note: potency is the fitted concentration of half-maximal effect
How it was run: as §2

[7] = BET inhibitor-based combinations targeting novel dependencies in MECOM-rearranged (r) AML: AML-191 cell line (AID 2202236; note: nearly all actives have a fitted effect of over 35% in size; note: potency is the fitted concentration of half-maximal effect)
How it was run: as §1

[8] = BET inhibitor-based combinations targeting novel dependencies in MECOM-rearranged (r) AML: AML-194 cell line (AID 2202237; note: nearly all actives have a fitted effect of over 40% in size; note: potency is the fitted concentration of half-maximal effect)
How it was run: as §1

[9] = BET inhibitor-based combinations targeting novel dependencies in MECOM-rearranged (r) AML: OCI-AML3 cell line (AID 2202232); details: Potency: OCI-AML3 viability; note: nearly all actives have a fitted effect of over 35% in size; note: potency is the fitted concentration of half-maximal effect
How it was run: as §1

[10] = BET inhibitor-based combinations targeting novel dependencies in MECOM-rearranged (r) AML: MV-4-11 cell line (AID 2202233); note: nearly all actives have a fitted effect of over 45% in size; note: potency is the fitted concentration of half-maximal effect
How it was run: as §2

[11] = target: Retinaldehyde dehydrogenase 3 (Homo sapiens) (UniProt P47895); experiment: qHTS for Inhibitors of the Aldehyde Dehydrogenase Family (ALDH1A3) Validation screen (AID 2061312); note: % is set by controls: 0 for no effect and ±100 for the full control effect; nearly all actives have a fitted effect of over 45% in size
[12] = target: Cellular tumor antigen p53 (Homo sapiens) (UniProt P04637); experiment: Primary qHTS for small molecule compounds that upregulate eGFP-tagged delta133p53alpha (in C-terminal) cells. (AID 2060324); note: potency is the fitted concentration of half-maximal effect
How it was run: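 Concentration-response screen: compounds titrated onto pre-induced NCI-H358 D133p53a-eGFP cells, incubated one day, fixed with 3.5% PFA. Per-cell GFP peak intensity was gated, then normalized against intraplate controls.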

[13] = target: Aldehyde dehydrogenase, mitochondrial (Homo sapiens) (UniProt P05091); experiment: qHTS for Inhibitors of the Aldehyde Dehydrogenase Family (ALDH2) Validation screens (AID 2061302; active = well fitted inhibition curve with a large enough effect; title and protocol of this record describe different tests;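 note: plate controls were DMSO vehicle for no effect and maximal DPI positive control response for full effect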)

## CNC(=O)CN1CCC(Oc2cc3c(Nc4cccc(Cl)c4F)ncnc3cc2OC)CC1
[1]
  Potency: 13.7 µM (active)
  activation: 14.3%
[2]
  Potency: inactive
[3]
  Potency: inactive
[4]
  viability: 107%
[5]
  Potency: 16.6 µM (active)
[6]
  Potency: 20.9 µM (active)
[7]
  Potency: inactive
[8]
  Potency: inactive

## CC(C)n1nc(-c2cc3cc(O)ccc3[nH]2)c2c(N)ncnc21
[1]
  Potency: 21.3 µM (active)
  activation: 17.6%
[2]
  Potency: inactive
[4]
  Potency: 2.09 µM (active)
[9]
  Potency: 1.86 µM (active)
[10]
  Potency: 0.417 µM (active)
[5]
  Potency: 0.372 µM (active)
[6]
  Potency: 0.332 µM (active)
[7]
  Potency: 0.934 µM (active)

## COc1cc2c(Nc3ccc(Br)cc3F)ncnc2cc1OCC1CCN(C)CC1
[1]
  Potency: 21.3 µM (active)
  activation: 0.071% and -8.47%
[2]
  Potency: inactive
[3]
  Potency: inactive
[9]
  Potency: 23.5 µM (active)
[10]
  Potency: 3.32 µM (active)
[5]
  Potency: 2.63 µM (active)
[6]
  Potency: 14.8 µM (active)
[7]
  Potency: 20.9 µM (active)
[8]
  Potency: 23.5 µM (active)

## Cn1c(=O)c(-c2c(Cl)cccc2Cl)cc2cnc(Nc3cccc(C(=O)O)c3)nc21
[1]
  Potency: 12 µM (active)
  activation: 29.6%
[2]
  Potency: inactive
[11]
  Potency: inactive
[3]
  Potency: inactive
[4]
  viability: 116%
[6]
  Potency: inactive
[7]
  Potency: inactive
[8]
  Potency: inactive

## CN1CCN(CCOc2cc(OC3CCOCC3)c3c(Nc4c(Cl)ccc5c4OCO5)ncnc3c2)CC1
[1]
  Potency: 12.2 µM (active)
  activation: -8.11%
[2]
  Potency: inactive
[11]
  Potency: inactive
[3]
  Potency: inactive
[10]
  Potency: 13.2 µM (active)
[5]
  Potency: 1.32 µM (active)
[8]
  Potency: 23.5 µM (active)

## CC1(O)CC(c2nc(-c3ccc4ccc(-c5ccccc5)nc4c3)c3c(N)nccn23)C1 (centres undefined)
[1]
  Potency: 24.3 µM (active)
  activation: 34.8%
[2]
  Potency: inactive
[3]
  Potency: inactive
[4]
  viability: 83.7%
[9]
  Potency: inactive
[7]
  Potency: inactive
[8]
  Potency: inactive

## c1ccc2c(CCNc3ccc(Nc4ccncc4)cc3)c[nH]c2c1
[1]
  Potency: 30.6 µM (active)
  activation: -5.73%
[2]
  Potency: inactive
[11]
  Potency: inactive
[3]
  Potency: inactive
[4]
  Potency: 10.5 µM (active)
[9]
  Potency: 1.32 µM (active)
[10]
  Potency: 0.934 µM (active)
[5]
  Potency: 2.95 µM (active)
[6]
  Potency: 3.72 µM (active)
[7]
  Potency: 10.5 µM (active)
[8]
  Potency: 3.32 µM (active)

## Clc1ccccc1CN1CCc2sccc2C1
[1]
  Potency: 17.2 µM (active)
  activation: 16.7%
[9]
  Potency: inactive
[5]
  Potency: inactive
[6]
  Potency: inactive
[7]
  Potency: inactive
[8]
  Potency: inactive

## OCc1cc(C(O)CNCCCCCCOCCCCc2ccccc2)ccc1O (centres undefined)
[1]
  activation: 13.4% and 3.4%
[12]
  Potency: inactive

## Oc1ccc(/C=C/c2ccc(/C=C/c3ccc(O)cc3)c(Br)c2)cc1
[1]
  Potency: 3.38 µM (active)
[12]
  Potency: inactive

## NNc1nncc2ccccc12
[1]
  activation: 19.2% and 11.4% and 5.29%
[12]
  Potency: inactive

## COc1ccc(-c2cc3ncc(C)n3c(Nc3ncccc3C(N)=O)n2)cc1OC
[1]
  activation: 2.48%
[12]
  Potency: 10.7 µM (active)

## NC1(C(=O)O)CCc2cc(C(=O)O)ccc21 (centres undefined)
[1]
  activation: 7.39%
[12]
  Potency: inactive

## N#C/C(=C\c1ccc(O)c(O)c1)C(=O)c1ccc(O)c(O)c1
[1]
  activation: -3.67%
[12]
  Potency: inactive

## O=C(/C=C/c1ccc(O)c(O)c1)OCCc1ccccc1
[1]
  activation: -0.816%
[12]
  Potency: inactive

## O=C(CCc1ccncc1)NNC(=O)N1Cc2ccccc2Oc2ccc(Cl)cc21
[1]
  activation: -9.58%
[12]
  Potency: inactive
[13]
  Potency: inactive

## O=c1oc(Cl)c(Cl)c2ccccc12
[1]
  activation: 3%
[12]
  Potency: inactive

## COc1ncnc(NS(=O)(=O)c2ccc(N)cc2)c1OC
[1]
  Potency: 27.3 µM (active)
  activation: 26.8%
[4]
  viability: 116%
[9]
  Potency: inactive
[10]
  Potency: inactive
[5]
  Potency: inactive
[6]
  Potency: inactive
[7]
  Potency: inactive
[8]
  Potency: inactive

## CC(C)[C@H](C(=O)Nc1ccc(C(=O)NO)cc1)c1ccccc1
[1]
  Potency: 30.6 µM (active)
  activation: 66.7%
[9]
  Potency: 0.742 µM (active)
[10]
  Potency: 0.372 µM (active)
[5]
  Potency: 0.833 µM (active)
[6]
  Potency: 0.833 µM (active)
[7]
  Potency: 0.662 µM (active)
[8]
  Potency: 0.833 µM (active)

## N#C/C(=C\c1ccc(O)c(O)c1)C(=O)NCCc1ccccc1
[1]
  activation: -26.1%
[12]
  Potency: inactive

## COC(=O)C1=C(C)NC(C)=C(C(=O)OC)C1c1ccccc1[N+](=O)[O-]
[1]
  activation: -16.4% and -36.9%
[12]
  Potency: inactive

## Cn1cc(C(F)(F)F)nc1-c1ccc(OCC(O)CNCCOc2ccc(O)c(C(N)=O)c2)cc1 (centres undefined)
[1]
  activation: -30.5%
[12]
  Potency: inactive
